From PubChem BioAssay (Tox21)
“And” between values parts separate entries of the source, which are not always exact repeats. Equal entries are not always repeated. Results filed as inconclusive are left out. A call without a number means that no potency is given here. A structure can be active in one record and inactive in another. The source made the active and inactive calls. Unless noted, calls follow the shape of the dose curve; as a rule, active = well fitted curve in the direction sought with a large enough effect in the repeat runs; inconclusive = weak or mixed curves; inactive = no such curve, though single readings can be large; an effect the other way counts as inactive or inconclusive.

Columns and labels:
[1] = Caspase-3/7 induction in CHO-K1 cells by small molecules, qHTS assay (AID 1346980); also: nearly all actives have a fitted effect of over 15% in size
Summary of the method: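 Wild-type CHO-K1 cells exposed to compounds for 17hr at 37 C, 5% CO2. Caspase-3/7 activity then measured by Caspase-Glo 3/7 luminescence after 30min at room temperature.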

[2] = Caspase-3/7 induction in HepG2 cells by small molecules, qHTS cell viability counter screen (AID 1346981); also: series mostly up to about 92 µM; nearly all actives have a fitted effect of over 30% in size
Summary of the method: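 CellTiter-Fluor fluorescence measured viability in the same wells used for Caspase-Glo 3/7. HepG2 (wild type) at 2,000 cells/well were pre-incubated 5 hr, dosed, and given reagent at 16 hr, with 1 hr further at 37C.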

[3] = target: Nuclear receptor subfamily 1 group I member 2 (Homo sapiens) (UniProt O75469); test: Human pregnane X receptor (PXR) small molecule agonists, qHTS assay (AID 1346982); also: nearly all actives have a fitted effect of over 35% in size; also: potency is read from the fitted curve at half-maximal effect
Summary of the method: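 Agonist mode: luminescence from ONE-Glo after 24 h compound exposure at 37C in HepG2 cells carrying hPXR-responsive CYP3A4 luciferase, plated in charcoal-stripped serum medium 5 h beforehand.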

[4] = target: Acetylcholinesterase (Homo sapiens) (UniProt P22303); test: Acetylcholinesterase (AChE) small molecule antagonists: colormetric cell-based qHTS assay (AID 1347395; calls by dose curve; also: nearly all actives have a fitted effect of over 30% in size; also: potency is read from the fitted curve at half-maximal effect)
Summary of the method: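 After overnight attachment at 37 C, SH-SY5Y cells get 30 min compound exposure; detection cocktail (acetylthiocholine, DTNB) then incubates 90 min at 37 C, and absorbance reflects AChE-generated thiocholine.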

[5] = target: Acetylcholinesterase (Homo sapiens) (UniProt P22303); test: Acetylcholinesterase (AChE) small molecule antagonists: enzyme-based qHTS assay (AID 1347397; calls by dose curve; also: nearly all actives have a fitted effect of over 55% in size; also: potency is read from the fitted curve at half-maximal effect); settings: Potency: AChE enzyme activity inhibition
Summary of the method: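 In this quantitative HTS, compounds from the Tox21 10K collection were preincubated 30 min at ambient temperature with recombinant human AChE dispensed at 50 mU/mL. Hydrolysis of acetylthiocholine was then followed for 10 min by DTNB colour development.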

[6] = target: Acetylcholinesterase (Homo sapiens) (UniProt P22303); test: Acetylcholinesterase (AChE) small molecule antagonists: fluorescence cell-based qHTS assay (AID 1347398; calls by dose curve; also: nearly all actives have a fitted effect of over 50% in size; also: potency is read from the fitted curve at half-maximal effect); settings: Potency: AChE activity
Summary of the method: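 Cells (SH-SY5Y) attached overnight, were dosed with compound or DMSO vehicle for 30 min at 37 C, and then incubated 40 min at room temperature with acetylthiocholine and Thiolite Green; green fluorescence indexed AChE activity.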

[7] = target: Acetylcholinesterase (Homo sapiens) (UniProt P22303); test: Acetylcholinesterase (AChE) small molecule antagonists: enzyme-based qHTS assay with human liver microsomes (AID 1347399; calls by dose curve; also: nearly all actives have a fitted effect of over 60% in size; also: potency is read from the fitted curve at half-maximal effect); settings: Potency: qHTS inhibition
Summary of the method: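 Recombinant human AChE (50 mU/mL in the enzyme mix) and human liver microsomes (0.25 mg/mL final) were preincubated with compound and NADPH (0.25 mg/mL final) for 30 min at 37 C. Acetylthiocholine/DTNB was then added; thiocholine was read colorimetrically after 10 min at room temperature.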

[8] = target: Cytochrome P450 2D6 (Homo sapiens) (UniProt P10635); test: Cytochrome P450 Family 2 Subfamily D Member 6 (CYP2D6) small molecule antagonists: luciferase reporter qHTS assay (AID 1671196); also: nearly all actives have a fitted effect of over 50% in size; also: potency is read from the fitted curve at half-maximal effect
Summary of the method: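 CYP2D6 activity was followed as luminescence from its luciferin product after a 1 h NADPH-driven reaction at room temperature. Enzyme-substrate mix and compound were pre-incubated for 10 min, and the signal was read 20 min after adding detection reagent.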

[9] = target: Cytochrome P450 2C19 (Homo sapiens) (UniProt P33261); test: Cytochrome P450 Family 2 Subfamily C Member 19 (CYP2C19) small molecule antagonists: luciferase reporter qHTS assay (AID 1671197); also: nearly all actives have a fitted effect of over 65% in size; also: potency is read from the fitted curve at half-maximal effect
Summary of the method: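 Relative luminescence units recorded 20 min after the detection reagent stopped a 1 h, 37C CYP2C19 reaction on proluciferin substrate, which was started by NADPH regeneration following 10 min room-temperature compound preincubation; ketoconazole positive control.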

[10] = target: Cytochrome P450 2C9 (Homo sapiens) (UniProt P11712); test: Cytochrome P450 Family 2 Subfamily C Member 9 (CYP2C9) small molecule antagonists: luciferase reporter qHTS assay (AID 1671198); also: nearly all actives have a fitted effect of over 50% in size; also: potency is read from the fitted curve at half-maximal effect
Summary of the method: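 P450-Glo proluciferin substrate with CYP2C9 enzyme; 10 min RT preincubation, then NADPH regeneration 1 h at 37C; luciferin detection reagent 20 min RT, luminescence in relative luminescence units.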

[11] = target: Cytochrome P450 1A2 (Homo sapiens) (UniProt P05177); test: Cytochrome P450 Family 1 Subfamily A Member 2 (CYP1A2) small molecule antagonists: luciferase reporter qHTS assay (AID 1671199); also: nearly all actives have a fitted effect of over 50% in size; also: potency is read from the fitted curve at half-maximal effect
Summary of the method: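 Luminescence from luciferin formed by CYP1A2 from a proluciferin substrate, read 20 min after detection reagent. Compound was pre-incubated 10 min with enzyme-substrate, and reaction started with NADPH regeneration solution for 1 h at room temperature; furafylline control.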

[12] = target: Voltage-gated inwardly rectifying potassium channel KCNH2 (Homo sapiens) (UniProt Q12809); test: Human Ether-a-go-go-Related Gene (hERG) channel small molecule antagonists: fluorescence cell-based qHTS assay (AID 1671200)
Summary of the method: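 In this thallium-flux screen, overnight-cultured U2OS cells bearing the channel are dye-loaded in darkness for an hour, rested 10 min at room temperature, and then monitored kinetically at 480/540 nm for two minutes post-stimulus.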

[13] = target: Cytochrome P450 3A4 (Homo sapiens) (UniProt P08684); test: Cytochrome P450 Family 3 Subfamily A Member 4 (CYP3A4) small molecule antagonists: luciferase reporter qHTS assay (AID 1671201); also: nearly all actives have a fitted effect of over 50% in size; also: potency is read from the fitted curve at half-maximal effect
Summary of the method: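 CYP3A4 activity was followed with a P450-Glo proluciferin substrate. Test compounds in DMSO were preincubated 10 min; NADPH regeneration then ran 1 h, and light output was read 20 min after detection reagent.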

[14] = target: Nuclear receptor subfamily 1 group I member 2 (Rattus norvegicus) (UniProt Q9R1A7); test: Rat pregnane X receptor (rPXR) activation by small molecules, qHTS assay (AID 1346983); settings: rPXR luciferase reporter cells, One-Glo luminescence, 24 h; stronger effect = higher value; also: nearly all actives have a fitted effect of over 20% in size
Summary of the method: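 Cell-based rPXR activation assay: rPXR cells, 2,000 per well, rested 5hr at 37 C, then exposed to compounds in DMSO for 24 hr at 37 C. Luciferase activity read by One-Glo luminescence after 30 min at room temperature.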

Sequence of Cytochrome P450 1A2 (Homo sapiens) (P05177 whole entry, looked up): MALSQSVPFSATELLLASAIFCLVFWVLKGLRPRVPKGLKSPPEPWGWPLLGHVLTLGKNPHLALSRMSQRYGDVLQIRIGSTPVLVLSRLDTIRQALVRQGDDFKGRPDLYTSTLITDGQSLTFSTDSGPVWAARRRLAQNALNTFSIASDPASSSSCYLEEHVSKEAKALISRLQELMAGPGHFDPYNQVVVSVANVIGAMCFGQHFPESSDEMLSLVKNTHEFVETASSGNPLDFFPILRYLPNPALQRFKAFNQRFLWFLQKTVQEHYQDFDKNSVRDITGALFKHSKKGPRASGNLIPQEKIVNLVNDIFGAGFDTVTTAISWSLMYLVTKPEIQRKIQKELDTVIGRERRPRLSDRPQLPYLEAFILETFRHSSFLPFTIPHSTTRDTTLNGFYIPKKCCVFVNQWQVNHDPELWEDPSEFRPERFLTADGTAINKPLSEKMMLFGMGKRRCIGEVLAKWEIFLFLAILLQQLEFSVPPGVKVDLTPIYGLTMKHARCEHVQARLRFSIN
Sequence of Nuclear receptor subfamily 1 group I member 2 (Rattus norvegicus) (Q9R1A7 whole entry, looked up): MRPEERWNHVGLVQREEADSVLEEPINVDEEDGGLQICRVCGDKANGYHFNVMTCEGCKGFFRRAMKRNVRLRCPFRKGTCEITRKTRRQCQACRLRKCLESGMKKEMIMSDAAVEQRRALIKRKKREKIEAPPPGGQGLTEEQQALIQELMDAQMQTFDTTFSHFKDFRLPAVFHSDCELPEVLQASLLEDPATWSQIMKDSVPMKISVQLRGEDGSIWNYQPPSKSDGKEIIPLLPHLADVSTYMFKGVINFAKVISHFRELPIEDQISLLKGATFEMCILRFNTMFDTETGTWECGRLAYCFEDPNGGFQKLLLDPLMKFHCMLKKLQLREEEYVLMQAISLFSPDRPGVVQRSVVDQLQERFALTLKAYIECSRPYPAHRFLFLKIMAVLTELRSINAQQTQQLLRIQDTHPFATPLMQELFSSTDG
Sequence of Acetylcholinesterase (Homo sapiens) (P22303 whole entry, looked up): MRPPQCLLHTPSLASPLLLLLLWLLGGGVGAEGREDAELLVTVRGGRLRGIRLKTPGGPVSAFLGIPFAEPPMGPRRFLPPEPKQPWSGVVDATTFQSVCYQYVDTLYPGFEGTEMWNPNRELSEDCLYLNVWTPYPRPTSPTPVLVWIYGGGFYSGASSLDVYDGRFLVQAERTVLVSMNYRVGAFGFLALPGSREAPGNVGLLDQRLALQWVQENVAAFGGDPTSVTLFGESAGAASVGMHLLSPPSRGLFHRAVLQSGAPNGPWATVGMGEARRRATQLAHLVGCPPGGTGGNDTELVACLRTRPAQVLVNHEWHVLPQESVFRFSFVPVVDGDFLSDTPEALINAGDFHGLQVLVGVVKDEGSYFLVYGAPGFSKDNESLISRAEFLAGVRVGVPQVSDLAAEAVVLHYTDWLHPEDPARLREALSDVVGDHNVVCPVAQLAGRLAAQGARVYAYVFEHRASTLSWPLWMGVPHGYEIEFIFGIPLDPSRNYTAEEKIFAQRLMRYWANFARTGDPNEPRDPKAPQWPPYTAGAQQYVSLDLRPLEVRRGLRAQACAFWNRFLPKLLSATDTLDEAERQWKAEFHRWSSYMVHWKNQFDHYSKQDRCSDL
Sequence of Voltage-gated inwardly rectifying potassium channel KCNH2 (Homo sapiens) (Q12809 whole entry, looked up): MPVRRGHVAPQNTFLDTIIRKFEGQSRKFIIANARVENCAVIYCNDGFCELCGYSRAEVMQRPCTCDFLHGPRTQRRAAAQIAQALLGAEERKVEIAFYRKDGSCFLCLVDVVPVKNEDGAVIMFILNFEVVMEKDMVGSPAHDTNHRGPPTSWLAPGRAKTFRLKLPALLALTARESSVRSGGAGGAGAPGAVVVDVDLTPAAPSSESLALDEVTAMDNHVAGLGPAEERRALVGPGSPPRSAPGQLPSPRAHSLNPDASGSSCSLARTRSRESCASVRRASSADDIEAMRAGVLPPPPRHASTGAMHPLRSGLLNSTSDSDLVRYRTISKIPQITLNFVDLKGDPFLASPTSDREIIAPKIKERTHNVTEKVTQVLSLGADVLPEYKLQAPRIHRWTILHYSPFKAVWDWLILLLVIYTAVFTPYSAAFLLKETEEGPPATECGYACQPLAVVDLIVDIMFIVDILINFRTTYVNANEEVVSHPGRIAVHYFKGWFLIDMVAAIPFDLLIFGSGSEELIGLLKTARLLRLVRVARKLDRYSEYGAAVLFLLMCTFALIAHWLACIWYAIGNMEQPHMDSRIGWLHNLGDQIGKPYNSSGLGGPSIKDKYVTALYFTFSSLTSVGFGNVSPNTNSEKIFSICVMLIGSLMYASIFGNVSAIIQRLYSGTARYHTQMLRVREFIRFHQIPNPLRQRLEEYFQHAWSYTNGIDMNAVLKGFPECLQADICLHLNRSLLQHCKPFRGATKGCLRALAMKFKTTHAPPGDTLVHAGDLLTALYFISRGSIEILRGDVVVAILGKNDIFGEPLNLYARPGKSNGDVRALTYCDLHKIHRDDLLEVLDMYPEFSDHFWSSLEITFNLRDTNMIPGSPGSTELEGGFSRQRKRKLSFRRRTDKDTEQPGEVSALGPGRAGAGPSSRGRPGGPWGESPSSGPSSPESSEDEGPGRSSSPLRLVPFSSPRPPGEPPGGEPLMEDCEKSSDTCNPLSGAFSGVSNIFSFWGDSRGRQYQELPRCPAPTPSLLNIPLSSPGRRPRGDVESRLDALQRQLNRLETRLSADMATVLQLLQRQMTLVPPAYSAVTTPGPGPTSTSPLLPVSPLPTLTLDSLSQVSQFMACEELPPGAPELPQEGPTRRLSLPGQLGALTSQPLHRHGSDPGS
Sequence of Nuclear receptor subfamily 1 group I member 2 (Homo sapiens) (O75469 whole entry, looked up): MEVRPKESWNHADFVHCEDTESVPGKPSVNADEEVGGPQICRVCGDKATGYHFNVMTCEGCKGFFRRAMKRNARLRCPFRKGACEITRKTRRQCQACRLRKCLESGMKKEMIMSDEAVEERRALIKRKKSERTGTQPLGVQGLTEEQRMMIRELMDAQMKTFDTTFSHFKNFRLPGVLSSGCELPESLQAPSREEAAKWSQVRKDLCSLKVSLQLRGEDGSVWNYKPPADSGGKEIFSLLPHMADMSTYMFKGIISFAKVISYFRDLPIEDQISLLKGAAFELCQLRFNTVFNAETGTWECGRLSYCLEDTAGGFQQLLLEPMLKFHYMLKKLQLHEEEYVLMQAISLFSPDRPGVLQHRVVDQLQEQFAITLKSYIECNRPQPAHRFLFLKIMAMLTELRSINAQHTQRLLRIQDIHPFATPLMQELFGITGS
Sequence of Cytochrome P450 2C9 (Homo sapiens) (P11712 whole entry, looked up): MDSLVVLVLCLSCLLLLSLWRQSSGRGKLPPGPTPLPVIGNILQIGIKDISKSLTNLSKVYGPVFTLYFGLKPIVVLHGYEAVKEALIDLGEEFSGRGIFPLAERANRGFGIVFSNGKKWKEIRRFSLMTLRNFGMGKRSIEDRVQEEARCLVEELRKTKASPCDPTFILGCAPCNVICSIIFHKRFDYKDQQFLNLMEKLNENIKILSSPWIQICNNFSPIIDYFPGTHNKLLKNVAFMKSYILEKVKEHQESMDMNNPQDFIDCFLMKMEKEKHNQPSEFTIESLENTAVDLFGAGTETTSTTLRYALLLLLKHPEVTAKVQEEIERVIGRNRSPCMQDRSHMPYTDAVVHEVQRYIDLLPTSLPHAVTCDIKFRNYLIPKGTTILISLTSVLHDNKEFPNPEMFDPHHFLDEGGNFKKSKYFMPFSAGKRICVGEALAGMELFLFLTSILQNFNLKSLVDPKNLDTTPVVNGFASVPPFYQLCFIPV
Sequence of Cytochrome P450 2D6 (Homo sapiens) (P10635 whole entry, looked up): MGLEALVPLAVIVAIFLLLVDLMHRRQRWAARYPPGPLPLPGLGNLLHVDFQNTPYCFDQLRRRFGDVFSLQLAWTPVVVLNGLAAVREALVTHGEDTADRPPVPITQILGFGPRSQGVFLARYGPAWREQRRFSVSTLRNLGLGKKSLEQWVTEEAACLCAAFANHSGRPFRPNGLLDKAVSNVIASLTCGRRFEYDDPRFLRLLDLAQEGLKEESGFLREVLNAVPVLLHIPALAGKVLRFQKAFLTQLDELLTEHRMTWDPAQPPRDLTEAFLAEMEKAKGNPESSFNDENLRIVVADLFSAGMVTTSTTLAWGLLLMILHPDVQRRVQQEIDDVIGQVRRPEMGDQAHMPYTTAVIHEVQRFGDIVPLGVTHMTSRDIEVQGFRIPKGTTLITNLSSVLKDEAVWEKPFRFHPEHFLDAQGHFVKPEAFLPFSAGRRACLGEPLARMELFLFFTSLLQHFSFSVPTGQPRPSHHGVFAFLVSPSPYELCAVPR
Sequence of Cytochrome P450 2C19 (Homo sapiens) (P33261 whole entry, looked up): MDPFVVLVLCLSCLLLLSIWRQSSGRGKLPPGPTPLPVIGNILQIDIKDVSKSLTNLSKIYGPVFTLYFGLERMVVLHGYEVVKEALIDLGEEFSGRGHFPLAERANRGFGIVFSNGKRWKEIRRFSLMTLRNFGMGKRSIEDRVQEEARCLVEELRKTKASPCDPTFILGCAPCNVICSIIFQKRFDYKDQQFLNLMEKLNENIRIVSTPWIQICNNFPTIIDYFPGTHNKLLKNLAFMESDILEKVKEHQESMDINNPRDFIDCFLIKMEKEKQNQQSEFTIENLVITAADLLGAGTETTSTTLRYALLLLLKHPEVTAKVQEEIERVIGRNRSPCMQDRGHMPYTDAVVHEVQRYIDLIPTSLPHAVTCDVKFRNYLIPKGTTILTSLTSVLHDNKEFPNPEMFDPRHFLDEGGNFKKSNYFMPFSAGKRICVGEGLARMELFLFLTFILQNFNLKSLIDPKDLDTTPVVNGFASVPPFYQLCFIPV

Compound	outcome [1]	Potency [2]	Potency [3]	Potency [4]	Potency [5]	Potency [6]	Potency [7]	Potency [8]	Potency [9]	Potency [10]	Potency [11]	Potency [12]	Potency [13]	max activation [14]
Cc1ccccc1O	inactive	inactive	inactive	inactive	inactive	inactive	inactive	inactive	inactive	inactive	39.9 µM (active)	inactive	inactive	
CCC[CH2][Sn]([Cl])([Cl])[Cl]	inactive	inactive	inactive	inactive	inactive	inactive	inactive	inactive	40.6 µM (active) and inactive		inactive	inactive	inactive	
O=[N+]([O-])c1ccccc1	inactive	inactive	inactive	inactive	inactive	inactive	inactive	16.4 µM (active) and inactive	inactive	inactive	inactive		inactive	7.19% (inactive)
CN(C)[C@@H]1C(=O)C(C(N)=O)=C(O)[C@@]2(O)C(=O)C3=C(O)c4c(O)cccc4[C@@](C)(O)[C@H]3C[C@@H]12	inactive	inactive	inactive					31.8 µM (active) and inactive and 19.5 µM (active)	inactive			inactive	inactive	-1.09% (inactive)
CN1C(=O)CN=C(c2ccccc2)c2cc(Cl)ccc21	inactive	inactive												
O=C(NC(=O)c1c(F)cccc1F)Nc1cc(Cl)c(OC(F)(F)C(F)C(F)(F)F)cc1Cl (stereo not drawn)		inactive	inactive	inactive	inactive	inactive	inactive	inactive	10 µM (active) and 34.7 µM (active)	11.2 µM (active) and 17.4 µM (active)	inactive		inactive	-1.37% (inactive)
NCCc1ccc(O)cc1	inactive	inactive	inactive	62.8 µM (active) and inactive	inactive		inactive	25 µM (active) and 7.76 µM (active)	49.9 µM (active) and inactive		39.6 µM (active) and inactive			
CNC(=O)Oc1ccccc1OC(C)C	inactive	inactive	inactive		3.18 µM (active) and 3.17 µM (active)	798 nM (active) and 1.59 µM (active)	22.5 µM (active) and 22.4 µM (active)	inactive	inactive	inactive	35.6 µM (active)	inactive	inactive	
O=NN1CCCCCCC1	inactive	inactive	inactive	inactive	inactive		inactive	inactive	inactive		inactive	inactive	inactive	
Clc1cccc(Cl)c1Cl	inactive	inactive	inactive	inactive	inactive		inactive	inactive	35.2 µM (active) and inactive		inactive	inactive	inactive	
CC(C)OC(=O)Nc1cccc(Cl)c1	inactive	inactive	38 µM (active) and 48.6 µM (active)		inactive	inactive	inactive	inactive	24.8 µM (active) and 31.7 µM (active)	55.6 µM (active) and 71 µM (active)	9.89 µM (active) and 8.94 µM (active)		inactive	
CC(C)OC(=O)Nc1ccccc1	inactive	inactive	38.6 µM (active)	inactive	inactive		inactive	inactive	40 µM (active)		28.3 µM (active) and 39.9 µM (active)	inactive	inactive	
c1ccc(OP(Oc2ccccc2)Oc2ccccc2)cc1	inactive	inactive	inactive	inactive	inactive		inactive	inactive		inactive	inactive	inactive	inactive	
CCOP(=S)(OCC)SCCSCC	inactive	inactive	inactive		inactive		inactive	20.6 µM (active) and inactive	3.67 µM (active) and 1.07 µM (active)		26 µM (active) and 7.57 µM (active)	inactive	4.12 µM (active) and 3.8 µM (active)	
CCCCCOC(=O)c1ccccc1C(=O)OCCCCC	inactive	inactive	inactive		inactive	inactive	inactive	inactive	11.2 µM (active) and 7.96 µM (active)	28.2 µM (active) and 7.96 µM (active)	17.8 µM (active) and 8.94 µM (active)	inactive		
CC(C)N1C(=O)c2ccccc2NS1(=O)=O	inactive	inactive	inactive		inactive	inactive	inactive	inactive			inactive		inactive	
C1CC2OC2CC1C1CO1 (stereo not drawn)	inactive	inactive	inactive		inactive		inactive	inactive	69.7 µM (active)	inactive	inactive	inactive	inactive	
CN(C)N=O	inactive	inactive	inactive	inactive	inactive		inactive	inactive	inactive		inactive	inactive	inactive	
